Inconclusive results are not listed. Unmarked numbers belong to inactive results. The call rests on the fitted dose curve; in most records, active means well fitted inhibition curve with a large enough effect; inconclusive means small, poorly fitted or top-dose-only effect; inactive means flat fitted curve, though single readings scatter.
Assay: qHTS profiling for inhibitors of Plasmodium falciparum proliferation (AID 504749);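 further: 0% = DMSO vehicle and full inhibition = artemisinin control; nearly all actives have a fitted effect of over 60% in size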
Conditions: P. falciparum in erythrocytes, SYBR Green DNA, 72 h; at 12.8 µM (top of the series); parasite line A
In short: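 P. falciparum-infected erythrocytes (0.3% parasitemia, 2.5% hematocrit) incubated with compound 72 h at 37 C, 5% CO2. Parasite DNA detected by SYBR Green after lysis, overnight at room temperature; normalised to 0.29 uM artemisinin and DMSO.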
Work on CCOC(=O)Nc1ccc2c(c1)N(C(=O)CCN1CCOCC1)c1ccccc1S2 yielded an activity, negative = inhibition of 5.76%.
For CCCCNc1ccc(C(=O)OCCOCCOCCOCCOCCOCCOCCOCCOCCOC)cc1, the activity, negative = inhibition was -21.5%.
In the case of CN1CCC(OC(c2ccccc2)c2ccccc2)CC1, the activity, negative = inhibition is reported as -11.2%.
CCCCc1cc2ccccc2c(OCCN(C)C)n1 gave an activity, negative = inhibition of 8.06%.

Same assay, conditions: P. falciparum in erythrocytes, SYBR Green DNA, 72 h; at 12.8 µM (top of the series); parasite line B
CCOC(=O)Nc1ccc2c(c1)N(C(=O)CCN1CCOCC1)c1ccccc1S2 showed an activity, negative = inhibition of 22.5%.
With CCCCNc1ccc(C(=O)OCCOCCOCCOCCOCCOCCOCCOCCOCCOC)cc1 the activity, negative = inhibition was -9.92%.
With CN1CCC(OC(c2ccccc2)c2ccccc2)CC1 the activity, negative = inhibition was -2.27%.
Work on CCCCc1cc2ccccc2c(OCCN(C)C)n1 yielded an activity, negative = inhibition of 4.66%.

Same assay, conditions: P. falciparum in erythrocytes, SYBR Green DNA, 72 h; at 28.7 µM (top of the series); parasite line A
O=C(Oc1cccc2cccnc12)c1ccccc1 showed an activity, negative = inhibition of 5.84%.
Compound NC(=O)C1(N2CCCCC2)CCN(CCCC(=O)c2ccc(F)cc2)CC1 has an activity, negative = inhibition of 3.28%.
Compound CCOC(=O)C(C#N)=C(c1ccccc1)c1ccccc1 has an activity, negative = inhibition of 12.2%.
COc1ccc(CN(CCN(C)C)c2ncccn2)cc1 gave an activity, negative = inhibition of 12.9%.
CCCCC(CC)COC(=O)/C=C/c1ccc(OC)cc1 (stereo unspecified) showed an activity, negative = inhibition of 10.4%.
CN(C)CCN1C(=O)c2ccccc2N(C)c2ccccc21 gave an activity, negative = inhibition of -2.77%.
Work on COc1ccc2c(c1)c1c3n2CCN(C)C3=NCC1 yielded an activity, negative = inhibition of -3.91%.
Compound CN1CCN(C2=Nc3cc(F)ccc3Cc3ccccc32)CC1 has an activity, negative = inhibition of -5.08%.
With O=C1C(O)=C(O)C(=O)C(O)=C1O the activity, negative = inhibition was 5.3%.
For Cc1cc(-c2ccccc2)nnc1NCCN1CCOCC1, the activity, negative = inhibition was 6.44%.
COc1ccc(CCN(C)CCCN2CCc3cc(OC)c(OC)cc3CC2=O)cc1OC gave an activity, negative = inhibition of -14.9%.
Compound CC(C)=CCOc1ccc(/C=C/C(=O)c2ccc(OCC=C(C)C)cc2OCC(=O)O)cc1 has an activity, negative = inhibition of -9.12%.
Work on COc1ccc(C(=O)c2ccccc2)c(O)c1 yielded an activity, negative = inhibition of -10.8%.
In the case of O=C(CCN1CCN2CCCC2C1)N1c2ccccc2Sc2ccc(Cl)cc21 (stereo unspecified), the activity, negative = inhibition is reported as -26.8%.
Compound NC(=O)n1c(O)c(C(=O)c2cccs2)c2cc(Cl)ccc21 has an activity, negative = inhibition of 5.54%.
Compound C=CCN1CCc2nc(N)sc2CC1 has an activity, negative = inhibition of -6.7%.
CC1CCc2c(N3CCC(O)CC3)c(F)cc3c(=O)c(C(=O)O)cn1c23 (stereo unspecified) showed an activity, negative = inhibition of -29.3%.
Compound NS(=O)(=O)Cc1noc2ccccc12 has an activity, negative = inhibition of 6.43%.
Compound Cl/C(=C\n1cncn1)c1ccc(Cl)cc1Cl has an activity, negative = inhibition of 10.9%.
CCOCCn1c(N2CCCN(C)CC2)nc2ccccc21 showed an activity, negative = inhibition of 7.9%.
CCN(CC)CCOC(=O)C1(c2ccccc2)CCCC1 gave an activity, negative = inhibition of -50.7%.
With CCC(C(=O)OCCOCCN(CC)CC)c1ccccc1 (stereo unspecified) the activity, negative = inhibition was 5.84%.
With C=C[C@@]1(C)CC(=O)[C@]2(O)[C@@]3(C)[C@@H](O)CCC(C)(C)[C@@H]3[C@H](O)[C@H](OC(C)=O)[C@@]2(C)O1 the activity, negative = inhibition was -7.28%.
Work on CCN(CC)CCOc1ccccc1C(=O)CCc1ccccc1 yielded an activity, negative = inhibition of 2.97%.
For CC(=O)OCC(=O)[C@H]1CC[C@H]2[C@@H]3CCC4=CC(=O)CC[C@]4(C)[C@H]3CC[C@]12C, the activity, negative = inhibition was -11.3%.
CN(C)C(=O)Nc1ccc(Cl)c(Cl)c1 showed an activity, negative = inhibition of -1.54%.
C#C[C@]1(OC(C)=O)CC[C@H]2[C@@H]3CCC4=C/C(=N/O)CC[C@@H]4[C@H]3CC[C@@]21CC showed an activity, negative = inhibition of -6.98%.
For CCC(CC)(CC(=O)Nc1cccc(/C=C/c2nc(C3CCC3)cs2)c1)C(=O)O, the activity, negative = inhibition was -2.66%.
For NCCNc1cccc2ccccc12, the activity, negative = inhibition was -9.01%.

Same assay, conditions: P. falciparum in erythrocytes, SYBR Green DNA, 72 h; at 28.7 µM (top of the series); parasite line B
O=C(Oc1cccc2cccnc12)c1ccccc1 showed an activity, negative = inhibition of -15.2%.
With NC(=O)C1(N2CCCCC2)CCN(CCCC(=O)c2ccc(F)cc2)CC1 the activity, negative = inhibition was 10.8%.
CCOC(=O)C(C#N)=C(c1ccccc1)c1ccccc1 gave an activity, negative = inhibition of -2.15%.
Work on COc1ccc(CN(CCN(C)C)c2ncccn2)cc1 yielded an activity, negative = inhibition of 5.48%.
CCCCC(CC)COC(=O)/C=C/c1ccc(OC)cc1 (stereo unspecified) showed an activity, negative = inhibition of 11.8%.
In the case of CN(C)CCN1C(=O)c2ccccc2N(C)c2ccccc21, the activity, negative = inhibition is reported as 8.88%.
For COc1ccc2c(c1)c1c3n2CCN(C)C3=NCC1, the activity, negative = inhibition was 11.3%.
CN1CCN(C2=Nc3cc(F)ccc3Cc3ccccc32)CC1 gave an activity, negative = inhibition of -0.186%.
Work on O=C1C(O)=C(O)C(=O)C(O)=C1O yielded an activity, negative = inhibition of 12.3%.
With Cc1cc(-c2ccccc2)nnc1NCCN1CCOCC1 the activity, negative = inhibition was 8.72%.
In the case of COc1ccc(CCN(C)CCCN2CCc3cc(OC)c(OC)cc3CC2=O)cc1OC, the activity, negative = inhibition is reported as -7.04%.
Compound CC(C)=CCOc1ccc(/C=C/C(=O)c2ccc(OCC=C(C)C)cc2OCC(=O)O)cc1 has an activity, negative = inhibition of -8.65%.
With COc1ccc(C(=O)c2ccccc2)c(O)c1 the activity, negative = inhibition was 10.2%.
In the case of O=C(CCN1CCN2CCCC2C1)N1c2ccccc2Sc2ccc(Cl)cc21 (stereo unspecified), the activity, negative = inhibition is reported as -9.82%.
NC(=O)n1c(O)c(C(=O)c2cccs2)c2cc(Cl)ccc21 gave an activity, negative = inhibition of -6.01%.
Compound C=CCN1CCc2nc(N)sc2CC1 has an activity, negative = inhibition of 2.41%.
Compound CC1CCc2c(N3CCC(O)CC3)c(F)cc3c(=O)c(C(=O)O)cn1c23 (stereo unspecified) has an activity, negative = inhibition of -19.8%.
Work on NS(=O)(=O)Cc1noc2ccccc12 yielded an activity, negative = inhibition of 4.66%.
In the case of Cl/C(=C\n1cncn1)c1ccc(Cl)cc1Cl, the activity, negative = inhibition is reported as 7.76%.
CCOCCn1c(N2CCCN(C)CC2)nc2ccccc21 gave an activity, negative = inhibition of 8.28%.
CCN(CC)CCOC(=O)C1(c2ccccc2)CCCC1 showed an activity, negative = inhibition of -32%.
CCC(C(=O)OCCOCCN(CC)CC)c1ccccc1 (stereo unspecified) showed an activity, negative = inhibition of 5.27%.
Work on C=C[C@@]1(C)CC(=O)[C@]2(O)[C@@]3(C)[C@@H](O)CCC(C)(C)[C@@H]3[C@H](O)[C@H](OC(C)=O)[C@@]2(C)O1 yielded an activity, negative = inhibition of 2.74%.
Compound CCN(CC)CCOc1ccccc1C(=O)CCc1ccccc1 has an activity, negative = inhibition of -13.2%.
Work on CC(=O)OCC(=O)[C@H]1CC[C@H]2[C@@H]3CCC4=CC(=O)CC[C@]4(C)[C@H]3CC[C@]12C yielded an activity, negative = inhibition of -3.83%.
Work on CN(C)C(=O)Nc1ccc(Cl)c(Cl)c1 yielded an activity, negative = inhibition of -6.86%.
For C#C[C@]1(OC(C)=O)CC[C@H]2[C@@H]3CCC4=C/C(=N/O)CC[C@@H]4[C@H]3CC[C@@]21CC, the activity, negative = inhibition was -15.6%.
CCC(CC)(CC(=O)Nc1cccc(/C=C/c2nc(C3CCC3)cs2)c1)C(=O)O gave an activity, negative = inhibition of -0.894%.
Compound NCCNc1cccc2ccccc12 has an activity, negative = inhibition of 2.1%.

From PubChem BioAssay (NCATS)
